# Screening data as filed in PubChem.
# The list is not random: actives were taken first. Their share in the collection is about 6.6%.
# HT1080NT lethal = kills 2HG-producing HT-1080-NT fibrosarcoma cells. hit rate 1.6% among 360,000. Potency, µM (top dose mostly 46.1 µM), without a hit: at the top dose activity, negative = less viability, usual class: cytotoxic. HT-1080-NT fibrosarcoma viability, CellTiter-Glo ATP luminescence, 48 h;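 further: NT is the 2HG producing partner of a matched IDH1 knockdown line; 0% = DMSO-treated cells and -100% = media-only wells without cells; nearly all actives have a fitted effect of over 55% in size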
#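 HT-1080-NT fibrosarcoma cells (2HG-overproducing), 750 cells/well in RPMI with 5% FBS, dosed after 2 h and incubated 48 h at 37C. CellTiter-Glo luminescence normalized to DMSO and no-cell wells; concentration-response curves fitted and classed.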
# HepG2 tox = kills HepG2 cells in TGF-b inhibitor counter-screen. Potency, µM (doses to about 46.1 µM), for inactives: at the highest dose activity change, negative = cytotoxicity, actives largely listed as cytotoxic. AID 588856. HepG2 CAGA-GFP viability, ATP luminescence, 18 h. hit rate 0.76% among 410,000
#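 CellTiter-Glo luminescence gave cytotoxicity after 18 hours at 37 degrees C. The cells were HepG2 CAGA-GFP in 1% FBS DMEM, stimulated with 500 pg/mL TGF-beta after compound addition. %Activity was normalised to no-cell wells (complete cell-killing) and DMSO (no toxicity), and curves were fitted and classified.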
# TGFb SMAD3 inh = inhibitors of TGF-b signaling; hit rate 1.2% among 410,000; AID 588855; HepG2 CAGA-GFP TGF-b/SMAD3 reporter, GFP fluorescence, 18 h; TGF-beta stimulated, 500 pg/mL final; Potency, µM (titrated, usually from 46.1 µM), inactives show top-dose activity, negative = inhibition, actives largely listed as inhibitors; further: on the % scale 0 is the no-effect control and ±100 the full control effect; nearly all actives have a fitted effect of over 65% in size
#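 HEPG2 CAGA-GFP reporter cells (1000/well, DMEM with 1% FBS) received compounds, then recombinant TGF-beta at 500 pg/mL final for 18 hours at 37 degrees C. Per-cell GFP summed per well was normalised to unstimulated and stimulated DMSO controls before curve fitting.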
# HT1080 IDH1KD tx = HT-1080 IDH1 knockdown cell toxicity (counter line); Potency, µM (doses to about 46.1 µM), without a hit: at the highest dose activity, negative = toxicity, hits mostly cytotoxic; hit rate 2% among 360,000; AID 686971; HT-1080 IDH1 knockdown viability, ATP luminescence, 48 h;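 further: 0% = DMSO wells and -100% = cell-free medium wells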
#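 IDH1KD HT-1080 cells, 750/well, RPMI + 5% FBS; compound pinned after 2 h settling; 48 h, 37 °C; CellTiter-Glo luminescence; % activity normalised to DMSO and no-cell wells; curves fitted, classed by r2 and efficacy.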
# KB-V1 cytotox = KB-V1 MDR subline cytotoxicity; Potency, µM (titrated, usually from 46.1 µM), actives largely listed as cytotoxic; AID 1347076; KB-V1 MDR cells viability, CellTiter-Glo, 72 h; hit rate 3.4% among 400,000; further: on the % scale 0 is the no-effect control and ±100 the full control effect; nearly all actives have a fitted effect of over 60% in size
#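 qHTS viability screen in drug-selected KB-V1 MDR cells: 72 h compound treatment at 37 degrees C, ATP luminescence end point.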
# KB-3-1 cytotox = kills parental KB-3-1 adenocarcinoma cells | KB-3-1 viability, CellTiter-Glo ATP luminescence, 72 h | Potency, µM (titrated, usually from 46.1 µM), most hits filed as cytotoxic | hit rate 1.4% among 400,000; further: on the % scale 0 is the no-effect control and ±100 the full control effect; nearly all actives have a fitted effect of over 60% in size
#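 Cytotoxicity measured as CellTiter-Glo luminescence after 72 h at 37 C. Compound titrations were pinned onto drug-naive KB-3-1 parental adenocarcinoma cells grown in DMEM with 10% FBS, and normalized data fitted to concentration-response curves.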
# Numbers without * were called inactive; i = inactive; ? = inconclusive; . = not tested or not shown. The call rests on the fitted dose curve; in most records, active means well fitted curve in the direction sought with a large enough effect; inconclusive means small, poorly fitted or top-dose-only effect, or another doubt; inactive means no such curve, though single readings can be large; an effect the other way counts as inactive or inconclusive. Potency means the concentration at half of the fitted maximal effect.
SMILES,HT1080NT lethal,HepG2 tox,TGFb SMAD3 inh,HT1080 IDH1KD tx,KB-V1 cytotox,KB-3-1 cytotox
CCc1ccc(NC(=S)NC2CCN(Cc3ccccc3)CC2)cc1,-27%,-54%,?,-19%,?,?
COc1ccccc1N1CCN(C(=O)c2[nH]c(C(F)(F)F)nc2-c2ccccc2)CC1,1.3µM*,4%,?,0.82µM*,?,5.8µM*
CCc1c(-c2ccccc2F)ncn1Cc1cccc(-c2ccccc2)c1,16µM*,.,.,8.2µM*,?,?
COC(=O)c1ccccc1NC(=O)C1CC(=O)N(c2ccc(F)cc2)C1 (configuration not stated),16%,-3%,-9%,21%,i,i
CC(=O)N1CCc2c(sc(NC(=O)CS(=O)(=O)c3ccc(F)cc3)c2C#N)C1,-26%,1%,14%,-29%,i,?
COCCNCC(=O)Nc1ccc(C)c(S(=O)(=O)N2CCCCC2)c1,-5%,1%,-9%,5%,?,i
O=C(Nc1nc2cc3c(cc2s1)OCCO3)c1ccco1,?,-64%,8%,?,12µM*,?
CCc1ccccc1NC(=O)CN(C)Cc1nc(N)nc(Nc2ccccc2C)n1,4%,-5%,0%,7%,3.3µM*,i
COc1cccc(CNC(=O)CN2C(=O)CCn3nc(-c4cn(C)c5ccccc45)cc32)c1OC,.,-1%,-3%,.,i,i
CC(NC(=O)c1noc2c1CCCC2)c1ccccc1 (configuration not stated),-2%,-20%,-15%,-3%,16µM*,i
C=CCn1c(CSCc2ccccc2)nnc1SCC(=O)N1CCN(c2ccccc2)CC1,3%,6%,-10%,3%,10µM*,i
CCn1c(COc2cccc(C)c2C)nnc1SCC(=O)N1CCN(c2ccc(OC)cc2)CC1,-8%,4%,-2%,-19%,2.3µM*,15µM*
COc1ccccc1Cc1c(-c2ccco2)nc2ccc(Cl)cn12,?,-96%,16µM*,?,i,i
CN[C@H]1C[C@H]2c3cc(-c4ccccc4)ccc3CCN2C(=O)[C@H]1[C@H](C)O,?,-31%,-2%,-4%,i,i
O=S(=O)(Nc1ccc(F)cc1F)c1ccc(-n2cccn2)cc1,.,-15%,0%,.,i,i
O=S(=O)(c1ccccc1)N(c1ccccc1)S(=O)(=O)c1ccccc1,-2%,-6%,-16%,5%,9.2µM*,?
CCOC(=O)c1ccc(NC(=O)CCc2nc3cccnc3n2Cc2cccs2)cc1,.,-42%,?,.,?,i
CCOc1ccc(N(C(=O)c2ccc(Cl)cc2)S(=O)(=O)c2ccc3c(c2)n(C)c(=O)n3C)cc1,.,0%,-6%,.,i,i
CCC1C(c2ccccc2)N(C)C(c2ccccc2)CC1(O)c1ccccc1 (configuration not stated),?,13µM*,?,16µM*,i,?
CCC(/C=C1\Sc2ccc(OC)cc2N1CCO)=C\c1sc2ccc(OC)cc2[n+]1CCO,?,-1%,0%,?,i,2.9µM*
COc1cccc(C(=O)N2CCC[C@@H]2C(=O)N2CCC[C@@H]2C(=O)NCc2ccccc2Cl)c1,21%,.,.,6%,i,i
CC(C)CCNC(=O)CN(C(=O)Cn1nnc(-c2ccccc2F)n1)c1cccc2c1CCCC2,-5%,-2%,-5%,0%,i,i
O=C(CCl)N=c1sccn1Cc1ccc(Cl)cc1Cl,5.8µM*,13µM*,?,3.3µM*,18µM*,?
CC(=O)Nc1ccc(NC(=O)COc2c(C)cc(Br)cc2C)cc1,-9%,-30%,-24%,-8%,i,i
Cn1c(=O)c2[nH]c(CN(Cc3ccccc3)Cc3ccccc3)nc2n(C)c1=O,1%,-11%,-2%,0%,8.2µM*,i
